Binding signal data for one sequence are collected here from paper PMC7862700, “An all-to-all approach to the identification of sequence-specific readers for epigenetic DNA modifications on cytosine”.

Common to all, as to test: DAPPL (digital affinity profiling via proximity ligation, sequencing); 10 mM Tris-HCl pH 7.5, 50 mM NaCl, 1 mM DTT, 4% glycerol, room temperature, 30 min; GST-TFs on glutathione beads, 16-mer random dsDNA library, 0.1% formaldehyde crosslink after washing; high values mean tight binding
For one assay, the target named is T1, FLI1 (Homo sapiens, UniProt Q01543 1-452).
T1 sequence: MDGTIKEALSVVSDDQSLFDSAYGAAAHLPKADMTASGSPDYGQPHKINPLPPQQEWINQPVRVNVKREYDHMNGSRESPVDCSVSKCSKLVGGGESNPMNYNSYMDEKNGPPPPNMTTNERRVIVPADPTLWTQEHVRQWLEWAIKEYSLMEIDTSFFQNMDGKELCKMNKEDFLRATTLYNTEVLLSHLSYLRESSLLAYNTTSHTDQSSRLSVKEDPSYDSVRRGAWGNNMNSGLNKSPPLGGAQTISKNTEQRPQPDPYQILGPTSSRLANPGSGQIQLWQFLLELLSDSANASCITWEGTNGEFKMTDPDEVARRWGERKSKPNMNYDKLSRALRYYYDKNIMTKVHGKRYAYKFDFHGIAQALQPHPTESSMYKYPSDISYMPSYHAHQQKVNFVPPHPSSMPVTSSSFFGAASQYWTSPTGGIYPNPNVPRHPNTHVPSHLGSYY
As to conditions: protein: recombinant; tags: N-terminal GST; dsDNA, one strand shown. In a few lines:
(§1)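 Pools of DNA-barcoded human transcription factors, expressed in yeast as GST fusions on glutathione beads and combined with a tag-only sample, were incubated with 200 nmole of a 16-mer random double-stranded DNA library. Incubation took 30 min at room temperature in Tris/NaCl/DTT/glycerol buffer and was followed by washing, 0.1% formaldehyde crosslinking, proximity ligation (BsaI/T4 ligase, 1 h, 37 °C), PCR amplification and sequencing on an Illumina NextSeq500. Binding signal is the ratio of a hexamer's read frequency for a factor to its frequency for the tag-only sample.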

Another assay concerns the target T2, ELK1 (Homo sapiens, UniProt P19419 1-428).
T2 sequence: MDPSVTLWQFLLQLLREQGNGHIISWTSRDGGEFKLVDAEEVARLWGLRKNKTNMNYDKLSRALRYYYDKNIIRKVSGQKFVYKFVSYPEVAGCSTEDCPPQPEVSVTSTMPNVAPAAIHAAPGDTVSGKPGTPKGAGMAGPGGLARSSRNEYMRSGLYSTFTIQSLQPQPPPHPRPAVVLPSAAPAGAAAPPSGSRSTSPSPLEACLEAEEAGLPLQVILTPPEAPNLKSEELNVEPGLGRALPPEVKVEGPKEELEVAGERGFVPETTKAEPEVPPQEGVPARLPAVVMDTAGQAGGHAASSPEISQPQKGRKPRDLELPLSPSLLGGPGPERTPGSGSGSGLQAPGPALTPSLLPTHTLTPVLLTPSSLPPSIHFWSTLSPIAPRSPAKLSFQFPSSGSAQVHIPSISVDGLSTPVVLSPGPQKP
The following applies: protein: recombinant; tags: N-terminal GST; dsDNA, one strand shown. In a few lines:
as §1

A further assay concerns the target T3, GABPA (Homo sapiens, UniProt Q06546 1-454).
T3 sequence: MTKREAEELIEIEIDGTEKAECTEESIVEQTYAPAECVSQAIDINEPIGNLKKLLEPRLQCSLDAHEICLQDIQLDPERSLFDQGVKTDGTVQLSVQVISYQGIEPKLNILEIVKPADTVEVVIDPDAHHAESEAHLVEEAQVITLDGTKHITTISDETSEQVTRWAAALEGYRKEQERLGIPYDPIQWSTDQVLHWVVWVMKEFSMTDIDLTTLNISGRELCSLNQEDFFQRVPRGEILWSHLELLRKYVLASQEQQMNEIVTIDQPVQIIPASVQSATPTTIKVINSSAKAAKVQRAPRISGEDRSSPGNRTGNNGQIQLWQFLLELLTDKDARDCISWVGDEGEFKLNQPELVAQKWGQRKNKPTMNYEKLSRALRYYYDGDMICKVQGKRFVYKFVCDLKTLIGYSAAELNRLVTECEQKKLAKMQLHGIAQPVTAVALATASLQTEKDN
As to conditions: protein: recombinant; tags: N-terminal GST; dsDNA, one strand shown. The gist of the method:
as §1

A further assay has as its target T4, ERG (Homo sapiens, UniProt P11308 1-479).
T4 sequence: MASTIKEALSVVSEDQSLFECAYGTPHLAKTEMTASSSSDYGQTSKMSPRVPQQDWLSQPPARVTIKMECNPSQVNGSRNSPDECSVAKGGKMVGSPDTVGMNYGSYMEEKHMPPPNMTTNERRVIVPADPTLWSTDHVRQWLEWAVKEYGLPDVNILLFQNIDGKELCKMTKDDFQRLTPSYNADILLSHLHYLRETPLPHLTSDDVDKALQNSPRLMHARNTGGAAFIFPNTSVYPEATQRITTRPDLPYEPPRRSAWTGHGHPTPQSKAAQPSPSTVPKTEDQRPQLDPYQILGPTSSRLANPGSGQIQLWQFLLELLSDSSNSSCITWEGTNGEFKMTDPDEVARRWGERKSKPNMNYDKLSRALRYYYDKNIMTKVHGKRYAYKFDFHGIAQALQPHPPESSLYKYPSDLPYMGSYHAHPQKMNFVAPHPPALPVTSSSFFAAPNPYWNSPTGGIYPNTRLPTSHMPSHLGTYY
The following applies: protein: recombinant; tags: N-terminal GST; dsDNA, one strand shown. In a few lines:
as §1

For the next assay, the target named is ELF1 (Homo sapiens, UniProt P32519 1-619). The following applies: protein: recombinant; tags: N-terminal GST; dsDNA, one strand shown. The gist of the method: as §1
The target of the next assay is T5, EHF (Homo sapiens, UniProt Q9NZC4 1-300).
T5 sequence: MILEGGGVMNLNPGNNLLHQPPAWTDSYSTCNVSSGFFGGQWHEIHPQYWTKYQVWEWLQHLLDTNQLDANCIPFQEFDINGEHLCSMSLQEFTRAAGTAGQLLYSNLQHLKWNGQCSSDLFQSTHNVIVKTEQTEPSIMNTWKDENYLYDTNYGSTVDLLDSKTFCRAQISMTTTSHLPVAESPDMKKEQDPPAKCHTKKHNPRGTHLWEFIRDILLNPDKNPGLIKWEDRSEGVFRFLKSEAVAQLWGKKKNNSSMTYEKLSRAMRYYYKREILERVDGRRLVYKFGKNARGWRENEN
The following applies: protein: recombinant; tags: N-terminal GST; dsDNA, one strand shown. The gist of the method: as §1

The next assay has as its target SPI1 (Homo sapiens, UniProt P17947 1-270). The following applies: protein: recombinant; tags: N-terminal GST; dsDNA, one strand shown. The gist of the method:
as §1

In another assay the target is SPIB (Homo sapiens, UniProt Q01892 1-262). The following applies: protein: recombinant; tags: N-terminal GST; dsDNA, one strand shown. In a few lines: as §1
The target of another assay is T6, ELK3 (Homo sapiens, UniProt P41970 1-407).
T6 sequence: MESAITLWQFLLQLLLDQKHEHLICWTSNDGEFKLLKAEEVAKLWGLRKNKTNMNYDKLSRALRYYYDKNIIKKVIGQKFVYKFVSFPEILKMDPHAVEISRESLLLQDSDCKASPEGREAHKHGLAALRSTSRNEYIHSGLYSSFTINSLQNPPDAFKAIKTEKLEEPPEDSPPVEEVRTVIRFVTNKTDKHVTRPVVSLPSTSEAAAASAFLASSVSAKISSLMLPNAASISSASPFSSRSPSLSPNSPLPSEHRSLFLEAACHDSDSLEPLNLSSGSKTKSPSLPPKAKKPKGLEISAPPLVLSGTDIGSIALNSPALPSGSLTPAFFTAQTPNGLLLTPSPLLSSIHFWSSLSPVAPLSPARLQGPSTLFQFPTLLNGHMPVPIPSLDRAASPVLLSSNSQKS
The following applies: protein: recombinant; tags: N-terminal GST; dsDNA, one strand shown. In a few lines: as §1

For another assay, the target named is T7, FEV (Homo sapiens, UniProt Q99581 1-238).
T7 sequence: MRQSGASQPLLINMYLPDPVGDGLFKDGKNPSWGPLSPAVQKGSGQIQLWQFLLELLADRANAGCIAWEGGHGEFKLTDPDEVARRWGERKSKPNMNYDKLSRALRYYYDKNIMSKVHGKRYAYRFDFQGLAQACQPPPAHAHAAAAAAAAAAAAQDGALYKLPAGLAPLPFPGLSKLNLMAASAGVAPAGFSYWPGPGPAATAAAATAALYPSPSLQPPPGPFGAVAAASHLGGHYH
As to conditions: protein: recombinant; tags: N-terminal GST; dsDNA, one strand shown. In a few lines:
as §1

Another assay deals with ETV5 (Homo sapiens, UniProt P41161 1-510). As to conditions: protein: recombinant; tags: N-terminal GST; dsDNA, one strand shown. The gist of the method:
as §1

In a further assay the target is HSF1 (Homo sapiens, UniProt Q00613 1-529). As to conditions: protein: recombinant; tags: N-terminal GST; chain copies: 3; dsDNA, one strand shown. The gist of the method:
as §1

Another assay deals with T8, SPIC (Homo sapiens, UniProt Q8N5J4 1-248).
T8 sequence: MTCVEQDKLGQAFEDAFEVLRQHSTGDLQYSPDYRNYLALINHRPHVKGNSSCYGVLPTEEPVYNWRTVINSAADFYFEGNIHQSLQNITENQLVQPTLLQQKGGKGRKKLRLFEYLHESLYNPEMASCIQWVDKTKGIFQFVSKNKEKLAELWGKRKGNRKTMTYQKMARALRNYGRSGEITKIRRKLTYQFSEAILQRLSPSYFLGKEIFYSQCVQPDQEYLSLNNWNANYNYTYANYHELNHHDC
As to conditions: protein: recombinant; tags: N-terminal GST; dsDNA, one strand shown. The gist of the method:
as §1

Another assay concerns the target ELF4 (Homo sapiens, UniProt Q99607 1-663). The following applies: protein: recombinant; tags: N-terminal GST; dsDNA, one strand shown. The gist of the method:
as §1

A further assay deals with T9, ELK4 (Homo sapiens, UniProt P28324-2 1-405).
T9 sequence: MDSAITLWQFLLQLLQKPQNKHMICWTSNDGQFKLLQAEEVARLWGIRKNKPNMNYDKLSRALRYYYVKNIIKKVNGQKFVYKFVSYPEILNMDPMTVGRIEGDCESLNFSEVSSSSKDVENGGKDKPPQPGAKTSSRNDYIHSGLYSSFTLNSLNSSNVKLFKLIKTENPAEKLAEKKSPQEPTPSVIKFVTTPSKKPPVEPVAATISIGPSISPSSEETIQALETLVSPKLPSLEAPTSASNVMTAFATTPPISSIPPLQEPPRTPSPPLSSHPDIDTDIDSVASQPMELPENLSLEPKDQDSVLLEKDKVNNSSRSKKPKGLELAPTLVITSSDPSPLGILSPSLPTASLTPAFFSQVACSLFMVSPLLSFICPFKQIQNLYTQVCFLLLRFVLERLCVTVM
The following applies: protein: recombinant; tags: N-terminal GST; dsDNA, one strand shown. The gist of the method: as §1

A further assay has as its target T10, ETV2 (Homo sapiens, UniProt O00321 1-342).
T10 sequence: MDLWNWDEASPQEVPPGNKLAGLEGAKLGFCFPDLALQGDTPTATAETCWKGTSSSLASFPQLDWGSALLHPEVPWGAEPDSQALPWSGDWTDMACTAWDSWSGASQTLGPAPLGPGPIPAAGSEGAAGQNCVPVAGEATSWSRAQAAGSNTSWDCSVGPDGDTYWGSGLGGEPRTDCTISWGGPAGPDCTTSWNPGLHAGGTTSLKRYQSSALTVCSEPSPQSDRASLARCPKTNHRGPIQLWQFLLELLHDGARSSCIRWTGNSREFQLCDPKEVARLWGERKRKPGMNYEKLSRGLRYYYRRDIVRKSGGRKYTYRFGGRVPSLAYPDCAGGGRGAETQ
The following applies: protein: recombinant; tags: N-terminal GST; dsDNA, one strand shown. The gist of the method: as §1

The target in a further assay is T11, ELF3 (Homo sapiens, UniProt P78545 1-371).
T11 sequence: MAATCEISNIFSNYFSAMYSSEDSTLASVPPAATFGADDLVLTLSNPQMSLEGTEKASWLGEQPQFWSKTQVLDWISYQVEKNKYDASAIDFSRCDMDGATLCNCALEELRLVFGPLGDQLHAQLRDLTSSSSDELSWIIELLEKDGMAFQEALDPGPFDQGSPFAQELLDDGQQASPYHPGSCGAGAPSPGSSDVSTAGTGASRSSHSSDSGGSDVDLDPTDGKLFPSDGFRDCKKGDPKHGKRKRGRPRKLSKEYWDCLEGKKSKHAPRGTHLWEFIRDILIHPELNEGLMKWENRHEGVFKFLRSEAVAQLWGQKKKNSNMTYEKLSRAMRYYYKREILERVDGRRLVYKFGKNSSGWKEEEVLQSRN
The following applies: protein: recombinant; tags: N-terminal GST; dsDNA, one strand shown. In a few lines:
as §1

The target of the next assay is ETV1 (Homo sapiens, UniProt P50549 1-477). The following applies: protein: recombinant; tags: N-terminal GST; dsDNA, one strand shown. In a few lines: as §1
Sequence of ETV1 (P50549 whole entry): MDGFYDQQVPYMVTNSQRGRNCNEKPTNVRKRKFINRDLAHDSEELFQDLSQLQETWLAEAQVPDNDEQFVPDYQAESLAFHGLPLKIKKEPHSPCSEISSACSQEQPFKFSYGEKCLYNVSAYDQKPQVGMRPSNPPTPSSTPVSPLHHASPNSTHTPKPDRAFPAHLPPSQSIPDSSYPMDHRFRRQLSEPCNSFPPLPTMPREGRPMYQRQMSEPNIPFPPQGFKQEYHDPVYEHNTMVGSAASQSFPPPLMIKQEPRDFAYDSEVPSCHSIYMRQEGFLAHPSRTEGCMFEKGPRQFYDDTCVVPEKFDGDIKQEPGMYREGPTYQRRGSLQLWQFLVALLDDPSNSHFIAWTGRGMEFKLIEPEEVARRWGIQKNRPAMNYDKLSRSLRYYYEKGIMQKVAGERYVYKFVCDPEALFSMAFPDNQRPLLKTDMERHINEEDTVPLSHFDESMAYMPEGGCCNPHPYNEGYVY

Sequence of ETV5 (P41161 whole entry): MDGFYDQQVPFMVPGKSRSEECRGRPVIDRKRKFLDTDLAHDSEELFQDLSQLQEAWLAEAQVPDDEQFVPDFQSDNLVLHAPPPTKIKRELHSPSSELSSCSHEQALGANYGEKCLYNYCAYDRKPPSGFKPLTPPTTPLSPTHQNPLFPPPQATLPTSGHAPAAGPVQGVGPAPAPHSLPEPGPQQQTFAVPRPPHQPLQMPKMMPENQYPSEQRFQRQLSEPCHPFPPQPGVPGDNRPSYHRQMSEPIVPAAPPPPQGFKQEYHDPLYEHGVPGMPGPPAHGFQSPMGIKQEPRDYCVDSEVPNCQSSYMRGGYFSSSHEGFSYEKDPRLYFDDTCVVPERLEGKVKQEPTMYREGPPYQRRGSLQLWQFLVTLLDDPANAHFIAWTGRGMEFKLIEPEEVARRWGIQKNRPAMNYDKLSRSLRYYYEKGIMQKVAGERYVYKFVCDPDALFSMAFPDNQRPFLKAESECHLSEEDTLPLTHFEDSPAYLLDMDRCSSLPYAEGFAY
Sequence of ELF1 (P32519 whole entry): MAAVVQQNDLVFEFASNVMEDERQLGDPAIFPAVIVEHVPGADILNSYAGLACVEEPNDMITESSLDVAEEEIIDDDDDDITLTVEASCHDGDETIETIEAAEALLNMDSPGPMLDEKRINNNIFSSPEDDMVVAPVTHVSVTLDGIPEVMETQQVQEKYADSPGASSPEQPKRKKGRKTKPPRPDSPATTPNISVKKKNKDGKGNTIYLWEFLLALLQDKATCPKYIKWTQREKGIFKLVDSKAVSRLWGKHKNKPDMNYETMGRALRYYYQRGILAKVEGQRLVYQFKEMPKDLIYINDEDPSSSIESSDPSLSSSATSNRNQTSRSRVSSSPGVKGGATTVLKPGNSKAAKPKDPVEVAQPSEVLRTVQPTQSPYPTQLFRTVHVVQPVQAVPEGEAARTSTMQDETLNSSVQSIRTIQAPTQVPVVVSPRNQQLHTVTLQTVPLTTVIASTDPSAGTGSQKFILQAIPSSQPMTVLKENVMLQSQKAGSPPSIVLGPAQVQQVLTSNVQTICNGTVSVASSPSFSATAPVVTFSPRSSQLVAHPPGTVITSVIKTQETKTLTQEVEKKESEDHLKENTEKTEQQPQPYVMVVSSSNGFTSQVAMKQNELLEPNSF
Sequence of ELF4 (Q99607 whole entry): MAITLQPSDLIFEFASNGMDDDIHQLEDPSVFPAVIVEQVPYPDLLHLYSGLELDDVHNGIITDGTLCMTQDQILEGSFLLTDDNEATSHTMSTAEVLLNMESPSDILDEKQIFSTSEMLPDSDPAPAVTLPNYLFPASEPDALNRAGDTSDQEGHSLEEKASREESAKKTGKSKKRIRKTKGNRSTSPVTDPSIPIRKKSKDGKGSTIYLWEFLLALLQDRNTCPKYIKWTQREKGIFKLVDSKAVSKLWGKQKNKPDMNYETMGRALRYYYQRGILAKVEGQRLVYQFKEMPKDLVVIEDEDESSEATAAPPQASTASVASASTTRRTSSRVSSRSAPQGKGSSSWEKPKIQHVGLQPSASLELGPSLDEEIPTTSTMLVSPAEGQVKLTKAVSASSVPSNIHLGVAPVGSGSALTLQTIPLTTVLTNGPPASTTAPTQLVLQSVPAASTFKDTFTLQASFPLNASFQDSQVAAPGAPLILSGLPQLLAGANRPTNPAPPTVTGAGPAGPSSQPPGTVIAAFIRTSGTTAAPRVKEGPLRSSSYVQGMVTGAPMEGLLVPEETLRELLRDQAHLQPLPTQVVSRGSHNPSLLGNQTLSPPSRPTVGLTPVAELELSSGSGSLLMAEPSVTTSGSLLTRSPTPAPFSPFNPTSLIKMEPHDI
Sequence of SPIB (Q01892 whole entry): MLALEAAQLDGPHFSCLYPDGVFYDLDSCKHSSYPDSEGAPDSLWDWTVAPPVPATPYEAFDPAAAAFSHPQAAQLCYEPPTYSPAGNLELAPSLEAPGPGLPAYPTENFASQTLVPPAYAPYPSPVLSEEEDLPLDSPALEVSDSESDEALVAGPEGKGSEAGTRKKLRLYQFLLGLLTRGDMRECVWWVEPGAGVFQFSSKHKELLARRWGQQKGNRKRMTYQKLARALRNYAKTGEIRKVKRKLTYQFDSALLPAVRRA
Sequence of HSF1 (Q00613 whole entry): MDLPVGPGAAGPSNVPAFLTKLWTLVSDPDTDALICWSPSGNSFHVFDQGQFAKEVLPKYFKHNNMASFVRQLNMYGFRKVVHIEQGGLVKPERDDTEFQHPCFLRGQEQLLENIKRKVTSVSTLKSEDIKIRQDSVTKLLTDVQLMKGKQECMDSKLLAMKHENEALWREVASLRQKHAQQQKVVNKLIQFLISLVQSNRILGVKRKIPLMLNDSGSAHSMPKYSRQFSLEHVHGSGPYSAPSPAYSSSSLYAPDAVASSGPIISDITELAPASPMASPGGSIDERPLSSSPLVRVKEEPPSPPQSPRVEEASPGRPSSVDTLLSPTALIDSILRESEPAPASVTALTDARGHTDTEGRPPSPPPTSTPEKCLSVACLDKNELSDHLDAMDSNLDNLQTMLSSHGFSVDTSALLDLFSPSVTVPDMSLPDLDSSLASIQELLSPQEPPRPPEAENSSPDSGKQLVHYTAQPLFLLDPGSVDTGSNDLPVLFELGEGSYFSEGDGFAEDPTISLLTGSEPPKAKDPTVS

AACGAC: the binding signal with FLI1 is 1.14 fold enrichment (6-mer frequency, TF over GST control); with ELK1, 1.19 fold enrichment (6-mer frequency, TF over GST control); with GABPA, 1.18 fold enrichment (6-mer frequency, TF over GST control); with ERG, 1.14 fold enrichment (6-mer frequency, TF over GST control); with ELF1, 1.09 fold enrichment (6-mer frequency, TF over GST control); with EHF, 1.1 fold enrichment (6-mer frequency, TF over GST control). Moreover, the binding signal was 1.12 fold enrichment (6-mer frequency, TF over GST control) with SPI1; 1.04 fold enrichment (6-mer frequency, TF over GST control) with SPIB; 1.06 fold enrichment (6-mer frequency, TF over GST control) in the assay with ELK3; 1.16 fold enrichment (6-mer frequency, TF over GST control) with FEV; 1.14 fold enrichment (6-mer frequency, TF over GST control) with ETV5; 1.01 fold enrichment (6-mer frequency, TF over GST control) with HSF1. For the same sequence, the binding signal with SPIC was 1.04 fold enrichment (6-mer frequency, TF over GST control); with ELF4 it was 1.18 fold enrichment (6-mer frequency, TF over GST control); with ELK4, 1.03 fold enrichment (6-mer frequency, TF over GST control); with ETV2, 1.04 fold enrichment (6-mer frequency, TF over GST control); in the assay with ELF3, 1.02 fold enrichment (6-mer frequency, TF over GST control); with ETV1 it was 1.15 fold enrichment (6-mer frequency, TF over GST control).
